# Laboratory results from PubChem BioAssay (NCATS).
# A number with no mark means an inactive call. Records with an inconclusive call do not appear. Where a call stands in place of a potency, no number is given. Activity calls are given as the source filed them. Unless noted, calls follow the shape of the dose curve; as a rule, active = well fitted curve in the direction sought with a large enough effect; inconclusive = small, poorly fitted or top-dose-only effect, or another doubt; inactive = no such curve, though single readings can be large; an effect the other way counts as inactive or inconclusive.
# How the values were obtained:
# [1] = target: DNA dC->dU-editing enzyme APOBEC-3G (Homo sapiens) (UniProt Q9HC16); assay: qHTS for inhibitors of Vif-A3G interactions: Validation (AID 588379); settings: Vif-A3G protein interaction assay; series mostly up to 46.1 µM
# In short: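 Yellow fluorescence (Ex 488, Em 500-530) of Vif-coexpressing HeLa A3G-eYFP cells, scanned by Acumen cytometer, reports blocked A3G degradation. Cells plated at 700/well overnight at 37 deg C before compound addition, then a further overnight compound incubation at 37 deg C.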
# [2] = target: Glucocorticoid receptor (Homo sapiens) (UniProt P04150); assay: GR-GFP Redistribution (AID 450;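 active = compounds whose dose series gives a full or clear partial fitted curve of increased nuclear translocation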; also: potency is read from the fitted curve at half-maximal effect); settings: U2OS GR-GFP nuclear translocation, laser cytometry, 2 h
# [3] = target: Ubiquitin carboxyl-terminal hydrolase 1 (Homo sapiens) (UniProt O94782); assay: Inhibitors of USP1/UAF1: Pilot qHTS (AID 504865); settings: purified USP1/UAF1, Ub-rhodamine cleavage fluorescence; series mostly up to 54.9 µM;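 also: rhodamine fluorescence freed from ubiquitin-rhodamine substrate followed over time; top concentration of the series differs between compounds; nearly all actives have a fitted effect of over 35% in size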
# In short: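 Enzyme-free wells gave the negative control, while test wells held 1nM USP1/UAF1 preincubated with compound for 15 min at room temperature. Ub-Rho at 150nM final started the reaction, and fluorescence at 480/540 nm was recorded kinetically.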
# [4] = S16 Schwann cell PMP22 intronic element firefly luciferase assay (AID 624032); settings: S16 rat Schwann cells, PMP22 element FLuc, 24 h; series mostly up to 57.5 µM; also: nearly all actives have a fitted effect of over 30% in size; also: potency is read from the fitted curve at half-maximal effect
# In short: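 Rat S16 Schwann cells stably carrying firefly luciferase driven by a PMP22 intronic element, in 10% FBS, treated 24 h at 37 C. ONE-Glo luminescence normalized to PTC124 control and DMSO (0%); curves classed by r2, magnitude and activity.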
# CP238 = assay: qHTS profiling for inhibitors of Plasmodium falciparum proliferation (AID 504749); also: nearly all actives have a fitted effect of over 60% in size; also: potency is read from the fitted curve at half-maximal effect; settings: P. falciparum in erythrocytes, SYBR Green DNA, 72 h; series mostly up to 28.7 µM
# In short: (§1)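 Each compound contacts P. falciparum-infected red blood cells for 72 h at 37 C; lysis buffer (Tris, EDTA, saponin, Triton X, SYBR Green I) is added and fluorescence measured next morning; values normalized to controls.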
# CP250 = assay: as above; settings: P. falciparum in erythrocytes, SYBR Green DNA, 72 h; series mostly up to 28.7 µM
# In short: as §1
# CP262 = assay: as above; settings: P. falciparum in erythrocytes, SYBR Green DNA, 72 h; series mostly up to 28.7 µM
# In short: as §1
# CP265 = assay: as above; settings: P. falciparum in erythrocytes, SYBR Green DNA, 72 h; series mostly up to 28.7 µM
# In short: as §1
# CP297 = assay: as above; settings: P. falciparum in erythrocytes, SYBR Green DNA, 72 h; series mostly up to 28.7 µM
# In short: as §1
# CP315 = assay: as above; settings: P. falciparum in erythrocytes, SYBR Green DNA, 72 h; series mostly up to 28.7 µM
# In short: as §1
# CP325 = assay: as above; settings: P. falciparum in erythrocytes, SYBR Green DNA, 72 h; series mostly up to 28.7 µM
# In short: as §1
# CP329 = assay: as above; settings: P. falciparum in erythrocytes, SYBR Green DNA, 72 h; series mostly up to 28.7 µM
# In short: as §1
# CP335 = assay: as above; settings: P. falciparum in erythrocytes, SYBR Green DNA, 72 h; series mostly up to 28.7 µM
# In short: as §1
# Dd2 = assay: as above; settings: P. falciparum in erythrocytes, SYBR Green DNA, 72 h; series mostly up to 28.7 µM
# In short: as §1
# ECU = assay: as above; settings: P. falciparum in erythrocytes, SYBR Green DNA, 72 h; series mostly up to 28.7 µM
# In short: as §1
# FAB9 = assay: as above; settings: P. falciparum in erythrocytes, SYBR Green DNA, 72 h; series mostly up to 28.7 µM
# In short: as §1
# GB4 = assay: as above; settings: P. falciparum in erythrocytes, SYBR Green DNA, 72 h; series mostly up to 28.7 µM
# In short: as §1
# HB3 = assay: as above; settings: P. falciparum in erythrocytes, SYBR Green DNA, 72 h; series mostly up to 28.7 µM
# In short: as §1
# PAD = assay: as above; settings: P. falciparum in erythrocytes, SYBR Green DNA, 72 h; series mostly up to 28.7 µM
# In short: as §1
# SC27B = assay: as above; settings: P. falciparum in erythrocytes, SYBR Green DNA, 72 h; series mostly up to 28.7 µM
# In short: as §1
# Ubiquitin carboxyl-terminal hydrolase 1 (Homo sapiens), sequence (O94782 whole entry, looked up): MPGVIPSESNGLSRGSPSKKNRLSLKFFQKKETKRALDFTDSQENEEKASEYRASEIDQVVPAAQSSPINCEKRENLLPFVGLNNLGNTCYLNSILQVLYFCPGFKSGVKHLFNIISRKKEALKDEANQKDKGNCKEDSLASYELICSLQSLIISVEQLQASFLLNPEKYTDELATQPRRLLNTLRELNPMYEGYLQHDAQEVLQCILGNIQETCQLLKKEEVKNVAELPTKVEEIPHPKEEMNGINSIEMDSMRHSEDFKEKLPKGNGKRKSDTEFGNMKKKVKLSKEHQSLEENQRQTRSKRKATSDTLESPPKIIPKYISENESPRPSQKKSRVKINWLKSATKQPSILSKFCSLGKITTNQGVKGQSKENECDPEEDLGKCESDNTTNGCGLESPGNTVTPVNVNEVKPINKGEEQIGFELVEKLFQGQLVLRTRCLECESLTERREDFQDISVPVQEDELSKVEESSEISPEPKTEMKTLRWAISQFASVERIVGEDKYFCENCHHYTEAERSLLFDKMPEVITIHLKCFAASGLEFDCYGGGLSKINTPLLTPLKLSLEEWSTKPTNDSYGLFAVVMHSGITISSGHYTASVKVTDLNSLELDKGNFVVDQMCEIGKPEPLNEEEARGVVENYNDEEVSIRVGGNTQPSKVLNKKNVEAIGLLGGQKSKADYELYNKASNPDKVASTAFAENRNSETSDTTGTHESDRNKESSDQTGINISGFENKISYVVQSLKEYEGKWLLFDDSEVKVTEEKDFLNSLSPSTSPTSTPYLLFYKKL
# Glucocorticoid receptor (Homo sapiens), sequence (P04150 whole entry, looked up): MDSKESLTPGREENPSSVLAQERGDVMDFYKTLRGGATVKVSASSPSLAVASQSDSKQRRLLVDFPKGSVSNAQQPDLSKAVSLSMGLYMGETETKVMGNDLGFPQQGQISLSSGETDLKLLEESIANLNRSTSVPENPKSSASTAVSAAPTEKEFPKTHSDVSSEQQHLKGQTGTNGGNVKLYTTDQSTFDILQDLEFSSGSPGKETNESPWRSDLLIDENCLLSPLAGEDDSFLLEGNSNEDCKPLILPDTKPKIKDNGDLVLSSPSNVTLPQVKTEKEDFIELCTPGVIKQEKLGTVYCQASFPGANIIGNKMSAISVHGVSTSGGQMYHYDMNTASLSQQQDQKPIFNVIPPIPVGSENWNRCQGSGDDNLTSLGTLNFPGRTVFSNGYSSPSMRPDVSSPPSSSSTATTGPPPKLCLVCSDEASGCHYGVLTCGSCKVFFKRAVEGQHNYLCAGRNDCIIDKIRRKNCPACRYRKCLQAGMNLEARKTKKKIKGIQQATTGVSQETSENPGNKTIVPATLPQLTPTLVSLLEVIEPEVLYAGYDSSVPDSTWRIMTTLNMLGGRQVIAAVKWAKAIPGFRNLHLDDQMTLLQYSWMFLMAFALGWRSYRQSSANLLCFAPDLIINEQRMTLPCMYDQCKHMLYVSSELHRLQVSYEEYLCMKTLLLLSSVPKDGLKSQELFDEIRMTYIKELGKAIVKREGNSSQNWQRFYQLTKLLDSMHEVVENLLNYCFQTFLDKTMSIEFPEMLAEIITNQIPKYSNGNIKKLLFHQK
# DNA dC->dU-editing enzyme APOBEC-3G (Homo sapiens), sequence (Q9HC16 whole entry, looked up): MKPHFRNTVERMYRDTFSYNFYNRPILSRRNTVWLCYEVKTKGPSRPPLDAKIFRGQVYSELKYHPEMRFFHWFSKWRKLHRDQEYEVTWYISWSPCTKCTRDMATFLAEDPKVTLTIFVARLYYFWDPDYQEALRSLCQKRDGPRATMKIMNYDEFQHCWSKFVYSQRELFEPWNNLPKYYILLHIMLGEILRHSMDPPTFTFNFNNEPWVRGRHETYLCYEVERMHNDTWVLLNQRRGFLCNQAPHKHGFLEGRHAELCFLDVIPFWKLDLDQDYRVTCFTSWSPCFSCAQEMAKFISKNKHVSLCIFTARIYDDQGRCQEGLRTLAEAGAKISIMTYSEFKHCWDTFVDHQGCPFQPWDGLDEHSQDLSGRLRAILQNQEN
SMILES,outcome [1],Potency [2],Potency [3],Potency [4],Potency (CP238),Potency (CP250),Potency (CP262),Potency (CP265),Potency (CP297),Potency (CP315),Potency (CP325),Potency (CP329),Potency (CP335),Potency (Dd2),Potency (ECU),Potency (FAB9),Potency (GB4),Potency (HB3),Potency (PAD),Potency (SC27B)
C=C[C@@](C)(O)CC[C@@H]1[C@@]2(C)CCCC(C)(C)[C@@H]2CC[C@@]1(C)O,inactive,,,,,,,,,,,,,,,,,,,
C[C@@]12C(=O)OC(=O)[C@]1(C)[C@H]1CC[C@@H]2O1,,2.63 µM (active),inactive,0.616 µM (active),2.51 µM (active),3.16 µM (active),3.61 µM (active),3.55 µM (active),3.22 µM (active),5.73 µM (active),3.61 µM (active),2.56 µM (active),2.56 µM (active),4.47 µM (active),3.55 µM (active),inactive,4.05 µM (active),3.55 µM (active),3.98 µM (active),2.82 µM (active)
CC(/C=C1\SC(=S)N(CC(=O)O)C1=O)=C\c1ccccc1,,,inactive,inactive,inactive,inactive,inactive,inactive,inactive,inactive,inactive,inactive,inactive,inactive,inactive,inactive,inactive,inactive,inactive,inactive
C=C1CCC2[C@](C)(CO)C(O)CC[C@]2(C)C1C/C=C1/C(=O)OCC1O (stereo partly drawn),,,inactive,14.4 µM (active),inactive,12.6 µM (active),inactive,inactive,inactive,inactive,inactive,inactive,inactive,inactive,inactive,inactive,inactive,inactive,inactive,inactive
CN(CCOc1ccc(C[C@H](Nc2ccccc2C(=O)c2ccccc2)C(=O)O)cc1)c1ccccn1,inactive,> 46 µM,,,,,,,,,,,,,,,,,,
